Among the data in PubChem BioAssay AID1240 (Sanford-Burnham Center for Chemical Genomics, 2008) are displacement values, retold here.

SMILES strings stand for the structures. Among all 50,000 compounds or so, about 800 (1.6%) showed an effect of 50% or more. This is one part of a sample in which strong results are shown more often than they occur.

Chain of Bcl-2-like protein 10 (Homo sapiens) (Q9HD36 whole entry, looked up): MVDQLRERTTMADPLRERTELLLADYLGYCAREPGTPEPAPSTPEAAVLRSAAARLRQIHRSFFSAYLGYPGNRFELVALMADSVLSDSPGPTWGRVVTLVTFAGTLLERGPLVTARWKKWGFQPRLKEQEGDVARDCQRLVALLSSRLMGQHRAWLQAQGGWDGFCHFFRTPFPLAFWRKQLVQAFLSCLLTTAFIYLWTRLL

The experiment concerns the target Bcl-2-like protein 10 (Homo sapiens) (UniProt Q9HD36). The experiment is described as follows: TR3 peptide-Bcl-B binding displacers, biochemical primary FP assay, phenotype converters (AID 1240).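 Further: 0% = Bcl-B with tracer peptide and DMSO and 100% = tracer peptide lacking Bcl-B.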 The note with it: GST-Bcl-B / FITC-TR3 peptide fluorescence polarization; stronger effect = higher value; compound at 3.75 mg/L.
Regarding `O=C(COc1ccc(Cl)cc1Br)NNC(=O)c1ccncc1`, the displacement is -4.5%.

With `CN(c1ccccc1)c1ccc(C=C2C(=O)NC(=O)NC2=O)cc1`, the displacement was 19.6%.

Turning to `COc1cc(/C=C/c2cc(C(F)(F)F)[nH]c(=O)n2)ccc1O`, the displacement is 44.6%.

In the case of `COc1ccc(S(=O)(=O)N(CC(=O)N[C@@H]2CCCC[C@H]2O)c2ccc(C)cc2)cc1OC`, the displacement was 0.1%.

For `CCOc1ccc(/C=C2\N=C(c3ccccc3F)OC2=O)cc1`, the displacement is 11%.

As for `COc1cc(NC(=O)c2cc(-c3cccs3)nc3ccccc23)c(OC)cc1Cl`, the displacement was determined as 55.2%.

In the case of `O=C(Nc1cccnc1)c1ccc(-c2ccc(Br)cc2)o1`, the displacement came to -5.1%.

Take `O=C(O)c1ccccc1C(=O)c1ccc(Cl)c(N2C(=O)CCC2=O)c1`: the displacement came to -1.3%.

As for `O=C1NC(=O)N(c2ccc(Cl)cc2)C(=O)/C1=C/c1ccc(F)cc1`, the displacement amounted to 8.2%.

Take `CCN1C(=O)c2cccc3c(S(=O)(=O)N(C)C)ccc1c23`: the displacement stood at 6.6%.

For `CCOc1ccc(/C=C2\SC(=S)N(CCC(=O)N3CCOCC3)C2=O)cc1`, the displacement was 100%.

For `CN1C(=O)NC(=O)/C(=C/c2ccc(-c3cccc(Cl)c3Cl)o2)C1=O`, the displacement was 74.5%.

As to `O=C(N/N=C/c1ccccc1Cl)c1ccccn1`, the displacement stood at -9.6%.

For `CCOC(=O)c1conc1-c1ccc(SC)cc1`, the displacement is 6.5%.

Consider `N#C/C(=C\c1ccc(-c2cccc(Cl)c2)o1)c1ccccc1`, for which the displacement was -6.4%.

Take `O=C1/C(=C/c2ccc3c(c2)OCO3)SC(=S)N1c1ccc(F)cc1`: the displacement is 11.8%.

For the compound `COc1ccc(Oc2coc3cc(OC(C)=O)ccc3c2=O)cc1`, the displacement amounted to 11.2%.

Take `Cc1cc(C=C2C(=O)c3ccccc3C2=O)c(-c2ccccc2)n1-c1ccccc1`: the displacement amounted to 68%.

For `O=CN1CCN(c2nc(-c3ccccc3)c3cc(Cl)ccc3n2)CC1`, the displacement is 113%.

For the compound `CCCCOc1ccc(NC(=O)CSc2nnc(N)s2)cc1`, the displacement was determined as -16.9%.

For the compound `C=CCn1c(C)c(/C=C(/C#N)C(=O)Nc2ccc(OC)cc2)c2ccccc21`, the displacement came out at -6.6%.

`CC(=O)N(Cc1ccc2c(c1)OCO2)C1CC(=O)N(c2ccc(Br)cc2)C1=O` (stereo not given): the displacement amounted to 72.3%.

On to `C=C(C)CNC(=S)NC1=C(C)N(C)N(c2ccccc2)C1=C`, for which the displacement was -10.7%.

For `Nn1c(Nc2ccccc2)nc2ccccc2c1=O`, the displacement is -15.5%.

For the compound `COn1c(=O)c(-c2ccccc2)[n+]([O-])c2ccccc21`, the displacement was 15.9%.

For the compound `O=C(NC(=S)Nc1ccc(-c2nc3ncccc3o2)cc1)c1ccco1`, the displacement came out at 112%.

For the compound `COc1ccc(OC)c(NC(=O)CN(c2ccc(Br)cc2)S(C)(=O)=O)c1`, the displacement is -12.8%.

With `CCN1C(=O)c2cccc3c(NC(=O)c4ccc(S(=O)(=O)N5CCCCCC5)cc4)ccc1c23`, the displacement turned out to be 88.2%.

Consider `COc1ccc(C2=C/C(=C\c3ccc(OC)c([N+](=O)[O-])c3)C(=O)O2)cc1`, for which the displacement was found to be 2.7%.

Turning to `Cc1cc(C=C2C(=O)c3ccccc3C2=O)c(C)n1-c1cccc([N+](=O)[O-])c1`, the displacement was 11.8%.

For `Cc1ccc(-c2nc(-c3cccnc3)no2)cc1[N+](=O)[O-]`, the displacement worked out at 21.4%.

For the compound `Cc1ccsc1/C=c1\sc2nc3ccccc3n2c1=O`, the displacement was found to be -8.5%.

With `C/C(=N/NC(=O)COc1cccc(Cl)c1)c1ccccc1O`, the displacement was 9.1%.

As to `CC(C)(C)c1cc(C2=C(Cl)C(=O)c3ccccc3C2=O)cc(C(C)(C)C)c1O`, the displacement was 6.9%.

For the compound `O=C(NNC(=O)c1cc([N+](=O)[O-])ccc1Cl)c1ccc([N+](=O)[O-])cc1`, the displacement was -4.8%.

As for `CSc1ccc(Cl)c(C(=O)Nc2ccc(Cl)cn2)c1`, the displacement was -39.3%.

In the case of `COc1cccc(CN2CCN(Cc3cc(OC)ccc3OC)CC2)c1`, the displacement turned out to be -9%.

As to `COc1ccc([N+](=O)[O-])cc1NCc1cccnc1`, the displacement came out at 3.1%.

Consider `N#C/C(=N\Nc1ccccc1F)c1nc(-c2ccccc2)cs1`, for which the displacement stood at 7.2%.

`C=CCOC(=O)C1=C(C)NC(=S)NC1c1ccccc1OCC` (stereo not given): the displacement is 2.1%.

Consider `O=C(Nc1ccc(Cc2ccncc2)cc1)c1ccc(Br)o1`, for which the displacement was 13.1%.

Regarding `CCn1c(O)c(/C=N/N=C2CCCC2)c2ccc(C3=NNC(=O)CC3)cc21`, the displacement worked out at 45.9%.

As to `COc1ccc(OC)c(/C=C2\SC(N3CCCC3)=NC2=O)c1`, the displacement amounted to -16.2%.

As to `COc1cc(/C=N/NC(N)=O)ccc1OCC(=O)N1CCCCC1`, the displacement is -4.4%.

For the compound `Cc1ccccc1-c1nc2ccccc2c(=O)n1/N=C/c1ccc([N+](=O)[O-])cc1`, the displacement was 12.8%.

For `O=C(O)c1ccccc1S(=O)CCO` (stereo not given), the displacement came out at 6.8%.

Consider `CCCC1=NN2C(=N)/C(=C/c3ccc(-c4ccc([N+](=O)[O-])cc4Br)o3)C(=O)N=C2S1`, for which the displacement was determined as 129%.

Take `CCOc1ccc(N2C(=O)CC(SC(=NC)Nc3ccc4c(c3)OCO4)C2=O)cc1` (stereo not given): the displacement came out at -6.7%.

On to `COc1cc(C2OCC3(CO)C(C)C=C(C)C2C3C)ccc1O` (stereo not given), for which the displacement amounted to 16.4%.

Regarding `CCc1ccccc1OCCCNC(C)(C)C`, the displacement amounted to 1.5%.

As for `COc1ccc(/C=C(\C#N)c2ccc([N+](=O)[O-])cc2)c(OC)c1`, the displacement amounted to 110%.

For the compound `O=C(N/N=C/c1ccc(O)cc1)c1cc(C2CC2)[nH]n1`, the displacement was -10.1%.

`CC1=NNC(=O)C1CC(=O)N/N=C/c1ccc(O)cc1` (stereo not given): the displacement was found to be -5.3%.

With `O=c1oc2cc(O)c([N+](=O)[O-])cc2cc1-c1csc(-c2ccc(Cl)cc2)n1`, the displacement was found to be -11.3%.

Regarding `O=c1c2ccccc2nc(/C=C/c2ccc([N+](=O)[O-])cc2)n1Cc1ccccc1`, the displacement came out at 118%.

On to `Cc1ccc(N2C(=O)NC(=O)/C(=C\c3ccc(N(C)C)o3)C2=O)cc1`, for which the displacement was -134%.

For `COc1ccc(C2NC(=O)NC(C)=C2C(=O)Nc2cccc(Cl)c2)cc1` (stereo not given), the displacement was found to be 11.4%.

Consider `O=C(/C=C/c1ccccc1)C1=C(O)C(=O)N(c2ccccn2)C1c1ccccc1F` (stereo not given), for which the displacement is 93.5%.

For `COc1cc(/C=C2/SC(=S)N(CC(=O)O)C2=O)ccc1OCc1ccccc1`, the displacement turned out to be 1.7%.

Consider `N#C/C(=C\c1ccc(C(=O)O)cc1)C(=O)NCC1CCCO1` (stereo not given), for which the displacement was 0%.

Turning to `Cc1c(NC(=O)/C=C/c2cn(-c3ccccc3)nc2-c2ccc(F)cc2)c(=O)n(-c2ccccc2)n1C`, the displacement is 12.2%.

As to `O=c1c2ccccc2nc(/C=C/c2c[nH]c3ccccc23)n1-c1ccc([N+](=O)[O-])cc1`, the displacement was -62.9%.

Regarding `Cc1ccc(OCCn2cc(C=C3C(=O)NC(=O)NC3=O)c3ccccc32)cc1C`, the displacement is 79.3%.

In the case of `CN1C(=O)NC(=O)/C(=C\c2cc(Cl)c(OCC(=O)O)c(Cl)c2)C1=O`, the displacement is -3.5%.

With `CCN(CC)c1ccc(/C=C2/SC(NC(C)=O)=NC2=O)cc1`, the displacement came to 61.1%.

As to `CCOC(=O)CC(=O)CSc1nc(C)c2cc(OCC)ccc2n1`, the displacement came to 67.2%.

`CN1CCN(Cc2c(O)ccc3cc(-c4nc5ccccc5[nH]4)c(=O)oc23)CC1`: the displacement came out at 125%.

With `O=C(c1nn2c(C(F)(F)F)cc(-c3ccco3)nc2c1Cl)N1CCN(Cc2ccccc2)CC1`, the displacement turned out to be 1.1%.

Consider `COc1ccc(/C=C2\C(=O)NN(c3ccc(Cl)c(Cl)c3)C2=O)cc1OC`, for which the displacement was -13.2%.

As to `CCc1c(C)sc(NC(=O)c2cccs2)c1C(=O)OC`, the displacement amounted to 3.3%.

As for `Cc1ccc(/C(O)=C/c2nc3ccc([N+](=O)[O-])cc3oc2=O)o1`, the displacement was -6.6%.

On to `COc1ccc(C2C(C(C)=O)=C(O)C(=O)N2c2nc3ccccc3s2)cc1OC` (stereo not given), for which the displacement was determined as -10.4%.

As for `CCOc1cccc(-c2cc(C(=O)Nc3cc(C)ccn3)c3ccccc3n2)c1`, the displacement is 2%.

As for `O=C1CC(N(Cc2ccc3c(c2)OCO3)C(=O)c2ccc(Cl)cc2)C(=O)N1c1ccc(F)cc1` (stereo not given), the displacement was found to be -2.2%.

Regarding `CCc1ccc(-c2csc(-c3cc4cccc(OC)c4oc3=O)n2)cc1`, the displacement was -23.6%.
